The results in this text go back to PubChem BioAssay (NCATS).

Assay in all cases: qHTS profiling for inhibitors of Plasmodium falciparum proliferation (AID 504749); further: nearly all actives have a fitted effect of over 60% in size
Settings in all cases: P. falciparum in erythrocytes, SYBR Green DNA, 72 h; series mostly up to 28.7 µM

Test [1] deals with CP238. The method, boiled down:
(§1)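 P. falciparum-infected erythrocytes (0.3% parasitemia, 2.5% hematocrit final) were exposed to compounds for 72 h at 37 C in 5% CO2, then lysed with SYBR Green buffer overnight at room temperature; parasite DNA fluorescence was normalized to artemisinin and DMSO controls.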

Test [2] has as its system CP256. The method, boiled down: as §1
In test [3] the test system is CP260. A digest of the protocol:
as §1

In test [4] the test system is CP291. A digest of the protocol:
as §1

The subject of test [5] is GB4. The method, boiled down: as §1
The test system of test [6] is 3D7. The method, boiled down: as §1
For test [7], the system named is AS120. The method, boiled down:
as §1

In test [8] the test system is ATS189. A digest of the protocol: as §1
Test [9] relates to CP185. The method, boiled down:
as §1

Test [10] relates to CP194. The method, boiled down:
as §1

The test system of test [11] is CP217. The method, boiled down:
as §1

Test [12] concerns CP237. A digest of the protocol:
as §1

Test [13] has as its system CP252. The method, boiled down: as §1
The test system of test [14] is CP265. The method, boiled down:
as §1

Test [15] deals with CP268. A digest of the protocol: as §1
Test [16] relates to CP335. The method, boiled down:
as §1

The test system of test [17] is DIV30. The method, boiled down: as §1
Test [18] concerns PC15. A digest of the protocol: as §1
For test [19], the system named is SC27B. A digest of the protocol:
as §1

Test [20] concerns TAB165. A digest of the protocol: as §1

Inconclusive results are not listed. The source made the active and inactive calls. The call rests on the fitted dose curve; in most records, active means well fitted inhibition curve with a large enough effect; inconclusive means small, poorly fitted or top-dose-only effect; inactive means flat fitted curve, though single readings scatter.
Potency means the concentration at half of the fitted maximal effect.

`Cc1cc(O)c2c(c1)OC1(C)CCC3C(C)(C)CCCC34COC2C14` (stereo not given): the Potency result in test [1], in test [2], in test [3] and in [4] was “inactive” throughout. Moreover, the Potency in test [5] was 15.1 µM (active).
Turning to `Cc1cnc(NC(=O)C2C(=O)c3ccccc3S(=O)(=O)N2C)s1` (stereo not given), the Potency result in test [6], in [7], in [8], in test [9], in [10] and in test [11] was “inactive” throughout. Moreover, the Potency entry in [12], in [1], in test [13], in [2], in test [3] and in test [14] was “inactive” in each case. In addition, the Potency result in test [15], in test [4], in test [16], in test [17], in test [5] and in [18] was “inactive” each time. In [19], the Potency entry was “inactive”.
Turning to `CCCCC(=O)OC1CCC2C3CCc4cc(O)ccc4C3CC[C@]12C` (stereo not given in full), the Potency entry in test [6], in test [9], in test [10], in [11], in test [12] and in test [1] was “inactive” each time. Further, the Potency result in [13], in test [3], in [14], in test [15], in [4] and in [17] was “inactive” each time. Also, the Potency entry in test [5] was “inactive”.
Take `Oc1cc2cc(CCN3CCN(c4nsc5ccccc45)CC3)c(Cl)cc2[nH]1`: the Potency result in [8], in [9], in [10], in [11], in test [1] and in [13] was “inactive” in each case. Also, the Potency entry in test [2], in test [14] and in [19] was “inactive” in each case.
For `C=C1N[C@]2(C(=O)COC(C)=O)[C@@H](C[C@H]3[C@@H]4CCC5=CC(=O)C=C[C@]5(C)[C@H]4[C@@H](O)C[C@@]32C)O1`, the Potency entry in test [12], in [13], in [2], in test [14], in test [5] and in test [18] was “inactive” in each case.
With `C[C@@H]1CC2[C@@H]3C[C@H](F)C4=CC(=O)C(Cl)=C[C@]4(C)[C@@]3(F)[C@H](O)C[C@]2(C)[C@@]1(O)C(=O)CO` (stereo not given in full), the Potency entry in test [6], in test [8], in test [10], in test [11], in test [2] and in test [14] was “inactive” throughout. In addition, the Potency entry in [15], in test [4], in [16], in [17], in test [18] and in test [19] was “inactive” in each case.
Regarding `CC1=C[C@@H](O)CC(C)(C)[C@@H]1/C=C/C(C)=C/C=C/C(C)=C/C=C/C=C(C)/C=C/C=C(C)/C=C/C1=C(C)C[C@H](O)CC1(C)C`, the Potency in [6] was 10 µM (active). In addition, the Potency entry in test [8], in test [9], in [10], in [1], in test [13] and in test [2] was “inactive” throughout. Moreover, the Potency entry in test [15] and in test [4] was “inactive” in each case.
Take `C=C1CC2C3C=C(C)C4=CC(=O)CCC4(C)C3CCC2(C)[C@@]1(OC(C)=O)C(C)=O` (stereo not given in full): the Potency result in test [7], in test [9], in test [12], in test [1], in test [13] and in [14] was “inactive” throughout. For the same compound, the Potency result in test [18] and in test [19] was “inactive” throughout.
On to `CCOc1ccccc1O[C@@H](c1ccccc1)[C@@H]1CNCCO1`, for which the Potency in test [7] was 11.2 µM (active); in test [17], 6.75 µM (active); in test [20] it was 10 µM (active). The Potency result in test [9], in test [15] and in [4] was “inactive” throughout.
For the compound `CN(C)CC[C@@](O)(c1ccccc1)c1ccccc1Cl`, the Potency in test [7] was 8.91 µM (active); in [8], 5.62 µM (active); in test [9], 11.2 µM (active); in [10] it was 7.57 µM (active); in test [11], 12.6 µM (active); in test [12] it was 1.41 µM (active). Also, the Potency in test [1] is 11.2 µM (active); in [13], 11.2 µM (active); in [2] it was 5.62 µM (active); in [3], 10 µM (active); in test [14], 7.08 µM (active); in [15], 13.5 µM (active). In addition, the Potency was 7.57 µM (active) in [16]; 10.7 µM (active) in test [17]; 7.57 µM (active) in [5]; 7.08 µM (active) in test [18]; 5.62 µM (active) in test [19]; 6.31 µM (active) in test [20].
For `O=C(O)c1ccccc1-c1c2ccc(=O)cc-2oc2cc(O)ccc12`, the Potency result in test [4] is “inactive”.
Turning to `O=C(O)C[CH2][Ge](=[O])[O][Ge](=[O])[CH2]CC(=O)O`, the Potency entry in test [7], in [8], in test [9], in [10], in test [11] and in test [12] was “inactive” throughout. Further, the Potency result in [1], in test [13], in test [2], in [3], in test [14] and in test [15] was “inactive” throughout. The Potency entry in [4], in [16], in test [17], in [5], in test [18] and in test [19] was “inactive” in each case. In addition, the Potency result in [20] was “inactive”.
